In PMC5540273 (PLoS ONE, 2017):

How the values were obtained:
Conditions in all cases: concentration: 1 μM,replicates: in singlicate; n = 1
DCAMKL2 = tested on: T1, DCAMKL2
T1 construct: gene DCLK2

DCAMKL3 = tested on: T2, DCAMKL3
T2 construct: gene DCLK3

DDR1 = tested on: DDR1
DDR2 = tested on: DDR2
DLK = tested on: T3, DLK
T3 construct: gene MAP3K12

DMPK2 = tested on: T4, DMPK2
T4 construct: gene CDC42BPG

DMPK = tested on: DMPK
DRAK1 = tested on: T5, DRAK1
T5 construct: gene STK17A

DRAK2 = tested on: T6, DRAK2
T6 construct: gene STK17B

DYRK1A = tested on: DYRK1A
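Also: KINOMEscan kinase panel screen.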

With O=C(NOCC1CC1)c1cc(Br)c(F)c(F)c1Nc1ccc(I)cc1Cl as the compound, how does the “%Inh” value (DCAMKL2) read?
Its value is 2%.

What about the “%Inh” value (DCAMKL3) of the same compound?
The value was 0%.

What about the “%Inh” value (DDR1) of the same compound?
The value was 0%.

What about the “%Inh” value (DDR2) of the same compound?
Its value is 22%.

What about the “%Inh” value (DLK) of the same compound?
The value was 0%.

What about the “%Inh” value (DMPK2) of the same compound?
The value was 0%.

What about the “%Inh” value (DMPK) of the same compound?
The value was 0%.

What about the “%Inh” value (DRAK1) of the same compound?
The value was 0%.

What about the “%Inh” value (DRAK2) of the same compound?
Its value is 0%.

And the “%Inh” value (DYRK1A)?
The value was 0%.

Which “%Inh” value (DCAMKL2) does the source give for CC(C)c1nc(-c2cccc(NS(=O)(=O)c3ccccc3)c2)c(-c2ccnc(Nc3ccc4c(c3)CN(C)CC4)n2)s1 [GSK1649598] here?
Its value is 17%.

What about the “%Inh” value (DCAMKL3) of the same compound?
Its value is 17%.

What about the “%Inh” value (DDR1) of the same compound?
The value was 100%.

What about the “%Inh” value (DDR2) of the same compound?
Its value is 42%.

What about the “%Inh” value (DLK) of the same compound?
Its value is 69%.

And the “%Inh” value (DMPK2)?
The value was 61%.

And the “%Inh” value (DMPK)?
Its value is 0%.

What about the “%Inh” value (DRAK1) of the same compound?
Its value is 0%.

What about the “%Inh” value (DRAK2) of the same compound?
Its value is 0%.

And the “%Inh” value (DYRK1A)?
Its value is 4%.

Which results are given for O=C(Nc1cccc(Oc2ccc3nccn3n2)c1)Nc1cccc(C(F)(F)F)c1?
%Inh (DCAMKL2): 15%; %Inh (DCAMKL3): 0%; %Inh (DDR1): 99.3%; %Inh (DDR2): 97.8%; %Inh (DLK): 3%; %Inh (DMPK2): 15%; %Inh (DMPK): 0%; %Inh (DRAK1): 0%; %Inh (DRAK2): 0%; %Inh (DYRK1A): 0%

For N#Cc1cccc(C(=O)NC2CCN(c3ccnc(Nc4ccc(F)cc4)n3)C2)c1 (centres unmarked) [GSK1379708], which “%Inh” value (DCAMKL2) is on record?
The value was 9%.

What about the “%Inh” value (DCAMKL3) of the same compound?
The value was 9%.

And the “%Inh” value (DDR1)?
The value was 0%.

And the “%Inh” value (DDR2)?
Its value is 0%.

What about the “%Inh” value (DLK) of the same compound?
The value was 35%.

And the “%Inh” value (DMPK2)?
The value was 0%.

What about the “%Inh” value (DMPK) of the same compound?
Its value is 0%.

And the “%Inh” value (DRAK1)?
Its value is 0%.

What about the “%Inh” value (DRAK2) of the same compound?
The value was 4%.

What about the “%Inh” value (DYRK1A) of the same compound?
The value was 21%.

With CCn1c(-c2nonc2N)nc2cncc(CNC3CCNCC3)c21.Cl [SB-747651] as the compound, how does the “%Inh” value (DCAMKL2) read?
Its value is 0%.

What about the “%Inh” value (DCAMKL3) of the same compound?
The value was 7%.

And the “%Inh” value (DDR1)?
The value was 19%.

And the “%Inh” value (DDR2)?
The value was 25%.

What about the “%Inh” value (DLK) of the same compound?
The value was 23%.

And the “%Inh” value (DMPK2)?
The value was 0%.

What about the “%Inh” value (DMPK) of the same compound?
Its value is 27%.

What about the “%Inh” value (DRAK1) of the same compound?
The value was 6%.

And the “%Inh” value (DRAK2)?
The value was 0%.

And the “%Inh” value (DYRK1A)?
Its value is 56%.

Which “%Inh” value (DCAMKL2) does the source give for Cc1nnc(-c2ccc3occ(-c4ccc(S(C)=O)cc4)c3n2)o1 (centres unmarked) here?
Its value is 0%.

What about the “%Inh” value (DCAMKL3) of the same compound?
Its value is 0%.

What about the “%Inh” value (DDR1) of the same compound?
The value was 0%.

What about the “%Inh” value (DDR2) of the same compound?
The value was 1%.

And the “%Inh” value (DLK)?
The value was 0%.

And the “%Inh” value (DMPK2)?
Its value is 0%.

And the “%Inh” value (DMPK)?
The value was 0%.

What about the “%Inh” value (DRAK1) of the same compound?
The value was 0%.

What about the “%Inh” value (DRAK2) of the same compound?
The value was 0%.

And the “%Inh” value (DYRK1A)?
Its value is 0%.

Cn1ccc2ncnc(Oc3ccc(NC(=O)Nc4cccc(C(F)(F)F)c4)c(F)c3)c21 was tested. Which “%Inh” value (DCAMKL2) did it give?
The value was 18%.

What about the “%Inh” value (DCAMKL3) of the same compound?
Its value is 17%.

And the “%Inh” value (DDR1)?
The value was 96.9%.

What about the “%Inh” value (DDR2) of the same compound?
The value was 100%.

What about the “%Inh” value (DLK) of the same compound?
The value was 0%.

What about the “%Inh” value (DMPK2) of the same compound?
The value was 4%.

And the “%Inh” value (DMPK)?
Its value is 0%.

And the “%Inh” value (DRAK1)?
Its value is 0%.

What about the “%Inh” value (DRAK2) of the same compound?
The value was 24%.

What about the “%Inh” value (DYRK1A) of the same compound?
Its value is 0%.

With NC(=O)c1ccc(-c2cc3ncnc(SCC(=O)O)c3s2)cc1 as the compound, how does the “%Inh” value (DCAMKL2) read?
The value was 9%.

What about the “%Inh” value (DCAMKL3) of the same compound?
Its value is 17%.

What about the “%Inh” value (DDR1) of the same compound?
Its value is 0%.

And the “%Inh” value (DDR2)?
Its value is 9%.

And the “%Inh” value (DLK)?
The value was 0%.

What about the “%Inh” value (DMPK2) of the same compound?
The value was 24%.

What about the “%Inh” value (DMPK) of the same compound?
Its value is 0%.

What about the “%Inh” value (DRAK1) of the same compound?
Its value is 98.3%.

What about the “%Inh” value (DRAK2) of the same compound?
Its value is 100%.

And the “%Inh” value (DYRK1A)?
Its value is 94.8%.
